Screening results from PubChem BioAssay.
Shown are actives, neighbours in structure and some others; about 8.1% of the full set was active somewhere.
PINK1 modulator – modulators of PINK1 expression; PINK1 immunofluorescence, high-content cytometry, 24 h; Potency, µM (highest dose often 76.6 µM), inactives show at the highest dose activation (PINK1 increase), hits mostly activators; actives 0.2% (n = 410,000); AID 624263; active = well fitted activation curve with a large enough effect; inconclusive = small, poorly fitted or top-dose-only effect; cell line not stated here; note: % of control where 0% means no effect; nearly all actives have a fitted effect of over 65% in size
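Stable cell line treated 24 h with compounds at 5 concentrations (CCCP controls), then fixed and immunostained for PINK1 plus nuclear and cell stains; PINK1 immunofluorescence quantified by laser-scanning microplate cytometry.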
Epigenetic derep – regulators of epigenetic silencing causing reporter derepression in mouse cells | murine LDR cells, GFP reporter derepression, 30 h | Potency, µM (highest dose often 53.9 µM), without a hit: at the top dose GFP activation, actives largely listed as activators | actives 0.2% (n = 280,000); note: % of control where 0% means no effect; nearly all actives have a fitted effect of over 60% in size
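Reporter derepression read as number of fluorescent GFP-positive objects, 20-120 um in size, counted by laser-scanning cytometer. Mouse LDR line with an epigenetically silenced CMV-GFP locus; compound incubation 30 h, 37 C.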
RORgamma inh – blocks mouse ROR gamma transcriptional activity; P51450; Drosophila S2 Gal4-RORgamma UAS-luciferase reporter, 20 h; Potency, µM (highest dose often 53.6 µM), inactives show top-dose activity change, negative = inhibition, most hits filed as inhibitors; actives 5.4% (n = 310,000); AID 2551; note: % is set by controls: 0 for no effect and ±100 for the full control effect; nearly all actives have a fitted effect of over 60% in size
Target sequence (P51450 whole entry, looked up, the tested form may be a part): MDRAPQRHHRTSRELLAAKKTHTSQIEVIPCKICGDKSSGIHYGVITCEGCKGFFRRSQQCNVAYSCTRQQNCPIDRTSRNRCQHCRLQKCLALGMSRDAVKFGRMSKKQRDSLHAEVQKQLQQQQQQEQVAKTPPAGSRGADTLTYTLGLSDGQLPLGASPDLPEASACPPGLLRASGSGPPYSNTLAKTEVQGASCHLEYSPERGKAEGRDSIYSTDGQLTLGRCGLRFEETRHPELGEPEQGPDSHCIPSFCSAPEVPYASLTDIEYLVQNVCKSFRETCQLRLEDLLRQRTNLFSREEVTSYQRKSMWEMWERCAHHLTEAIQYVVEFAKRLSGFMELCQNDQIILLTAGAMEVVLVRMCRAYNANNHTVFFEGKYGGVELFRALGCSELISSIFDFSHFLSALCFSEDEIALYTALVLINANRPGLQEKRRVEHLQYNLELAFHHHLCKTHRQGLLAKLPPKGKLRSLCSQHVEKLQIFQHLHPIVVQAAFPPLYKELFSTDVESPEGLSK
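A Gal4/UAS one-hybrid system in insect cells: metallothionein-promoter Gal4–ROR gamma fusion plus Photinus luciferase reporter. Copper sulfate 700 uM final, 20 hr ambient incubation, luminescent detection after 10 min with reagent.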
ClpP mod – qHTS Assay for Activators of ClpP. ATP-dependent Clp protease proteolytic subunit (Bacillus subtilis (strain 168)), P80244. purified B. subtilis ClpP, FRET peptide cleavage, 20 min. Potency, µM (highest dose often 57.5 µM), inactives show at the highest dose activity change, negative = active. actives 1.9% (n = 340,000); active = well fitted falling curve with a large enough effect; inconclusive = small, poorly fitted or top-dose-only effect; inactive = no such curve, though single readings can be large or run the other way; note: the source files actives as falling curves though it sought activators and does not explain the sign; nearly all actives have a fitted effect of over 65% in size
Target sequence (P80244 whole entry, looked up): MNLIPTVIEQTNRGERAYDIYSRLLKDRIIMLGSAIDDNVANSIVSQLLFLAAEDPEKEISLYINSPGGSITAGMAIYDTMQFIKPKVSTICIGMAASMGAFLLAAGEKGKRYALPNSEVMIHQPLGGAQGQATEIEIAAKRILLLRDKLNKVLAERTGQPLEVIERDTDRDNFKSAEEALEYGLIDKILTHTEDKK
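ClpP 10 microg/mL final, pH 8 Tris/KCl buffer with BSA, glycerol, Tween-20; compound pinned in; FRET-FV substrate; RT 20 min; Ex320/Em430; ΔFRET vs ADEP 5.8 microM, DMSO, no enzyme.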
Sfp inh – inhibitors of Bacillus subtilis Sfp phosphopantetheinyl transferase; Biochemical Sfp PPTase activity, qHTS; Potency, µM, inactives show largest response in the series, negative = inhibition, most hits filed as inhibitors; actives 3.5% (n = 310,000); AID 1490;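 note: the enzyme is Sfp with the accession as filed and its product quenches rhodamine fluorescence; 0% = enzyme reaction without inhibitor and -100% = no enzyme wells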
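Compounds were incubated with enzyme (final 15 nM) for 15 min at room temperature before substrate addition started the reaction. Fluorescence at 525 nm excitation, 598 nm emission was recorded immediately and after 30 minutes.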
Gal4-VP16 FLuc – Gal4-VP16 reporter inhibition counter-screen. Potency, µM (doses to about 53.6 µM), inactives show at the top dose activity, negative = inhibition, hits mostly inhibitors. actives 3.5% (n = 310,000). Drosophila S2 Gal4-VP16 UAS-luciferase, luminescence, 20 h. AID 2546;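 note: Gal4-VP16 expression switched on by copper sulfate through the metallothionein promoter; % is set by controls: 0 for no effect and ±100 for the full control effect; nearly all actives have a fitted effect of over 50% in size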
An asterisk follows results filed as active; ? = inconclusive; · = no result given; [ ] = dose if it differs, or a comment. Unless noted, calls come from the whole dose curve; as a rule, active = well fitted curve in the direction sought with a large enough effect; inconclusive = small, poorly fitted or top-dose-only effect, or another doubt; inactive = no such curve, though single readings can be large; an effect the other way counts as inactive or inconclusive. Potency is the fitted concentration of half-maximal effect.

SMILES	PINK1 modulator	Epigenetic derep	RORgamma inh	ClpP mod	Sfp inh	Gal4-VP16 FLuc
CSc1ccccc1C(=O)Nc1nc2ccccc2[nH]1	0.6%	6.7%	5.01µM*	-26.6%	24.4%	?
Cc1cc2n(n1)C(c1sccc1C)Nc1ccccc1-2 (centres undefined)	1.8%	-5.7%	13.3%	17.8µM*	-7.7%	22.3%
CCCN=Cc1sc2ccc(OCC)cc2c1O	·	-2.1%	-5.9%	4.1%	50.1µM*	11.2%
O=C(c1cccc([N+](=O)[O-])c1)N1c2ncnn2C2(CCCCC2)[C@@H]2CCCC[C@@H]21	1.5%	0.0%	·	0.2%	·	·
O=C(COc1c(Br)cc(Br)c2cccnc12)N1CCCCC1	5.4%	0.0%	10µM*	-4.0%	-1.3%	?
c1cc2c3c(cccc3c1)NC1(CCCC1)N2	-0.8%	·	·	-1.7%	·	·
COc1ccc(NC(=O)C2CCCN(S(=O)(=O)c3ccc(Cl)cc3)C2)cc1 (centres undefined)	-0.9%	-3.1%	·	0.9%	·	·
COCC(=O)Nc1cc(C(=O)N2CCN(c3ccccc3)C(=O)C2)cc2nc(-c3ccccc3)n(C)c12	0.5%	·	·	·	·	·
Cc1ccc(Cl)cc1N1CCN(C(=O)C2CCN(c3nnc(-n4cccc4)s3)CC2)CC1	-2.4%	0.6%	37.8%	-4.3%	-5.4%	11.2µM*
O=S(=O)(c1ccc2ncccc2c1)N1CCN(c2nc(-c3cccs3)nc3ccccc23)CC1	1.0%	·	·	31.6µM*	·	·
COc1ccc(-c2oc3ncn4nc(COc5cccc(C)c5C)nc4c3c2-c2ccc(OC)cc2)cc1	-2.2%	-1.8%	·	-11.7%	·	·
COCCN(Cc1ccco1)C(=O)c1cc2c(Cl)nc3ccc(C)cc3c2s1	-1.0%	-0.6%	·	-2.1%	·	·
Cc1nc2c(C(=O)NCc3ccc4c(c3)OCO4)c[nH]n2c(=O)c1Cl	3.9%[38.3 µM]	0.0%	24.3%	31.6µM*	44.7µM*	-9.2%
CCCc1cc(C(N)=O)c(NC(=O)c2ccoc2C)s1	9.3%[38.3 µM]	-1.7%	25.3%	-21.8%	12.6µM*	?
CC(C(=O)Nc1nc2ccccc2[nH]1)N1C(=O)C2CC=CCC2C1=O (centres undefined)	-2.4%	0.0%	10µM*	-2.3%	-12.8%	-6.1%
CCC(=O)C1=C(c2ccc(OC)c(OC)c2)N(C(=O)CC)n2c(CC)nnc2S1	-0.2%	1.1%	·	3.5%	·	·
CCOC(=O)[C@]1(C(NC(=O)OC)c2cccc(C)c2)CCCC1=O (some centres undefined)	·	0.0%[10.1 µM]	-0.3%[10 µM]	·	-4.1%	1.8%[10 µM]
COc1ccc(CNc2oc(-c3ccc(COc4ccc(Cl)cc4)o3)nc2C#N)cc1	9.9%	4.0%	·	12.6µM*	·	·
COc1ccc(NC(=O)C2CC(=O)n3ncnc3N2)cc1 (centres undefined)	?	-1.1%	?	-1.2%	18.2%	-6.6%
Cc1cccc(NC(=S)N(CCCN2CCCC2)Cc2cccn2Cc2ccc(Cl)cc2)c1	-0.5%	-4.3%	?	·	-7.4%	?
Cc1cc(C)n(-c2nc(NCCC(C)C)c3c4c(sc3n2)COC(C)(C)C4)n1	21.7%	-2.7%	0.631µM*	-6.4%	13.9%	-11.6%
CC(=O)Nc1ccc(S(=O)(=O)NCCSCc2ccco2)cc1	5.2%[38.3 µM]	-0.3%	-1.2%	-1.9%	31.6µM*	-1.1%
Cc1ccccc1N1CCN(S(=O)(=O)c2nnc(NC(=O)c3ccc(C(C)C)cc3)s2)CC1	-0.3%	1.1%	·	-14.9%	·	·
CCOC(=O)COc1ccccc1/C=C\[N+](=O)[O-]	-2.0%	?	15.8µM*	1.6%	14.1µM*	3.55µM*
CC(C)(C)c1ccc(C(=S)N2CCN(c3ccccc3)CC2)cc1	4.6%	1.1%	?	·	50.1µM*	-5.1%
SMILES	PINK1 modulator	Epigenetic derep	RORgamma inh	ClpP mod	Sfp inh	Gal4-VP16 FLuc
Cc1cc2n(n1)C(c1ccc(N(C)C)cc1)Nc1ccccc1-2 (centres undefined)	-2.2%[38.3 µM]	2.3%	-37.3%	-26.6%	15.7%	1.0%
CC(=O)Nc1cc(C(=O)c2ccccc2)ccc1N1CCOCC1	-0.7%	-0.8%	?	35.5µM*	3.8%	10.8%
O=C(CNC(=S)N(Cc1ccccc1)Cc1ccccc1F)NCCc1ccccc1	24.6%	-2.2%	12.6µM*	?	25.7%	-27.6%
Cc1ccc(Nc2nc(-c3ccc(S(=O)(=O)N4CCOCC4)cc3)cs2)cc1	22.4%[38.3 µM]	·	·	12.6µM*	·	·
OC1C=C2CCN3Cc4cc5c(cc4C(C1O)C23)OCO5 (centres undefined)	·	16.0%	?	·	-4.5%	11.2µM*
Cc1nc(NC(=S)Nc2ccccc2)sc1C	1.8%	4.5%	0.891µM*	-0.4%	-17.0%	5.01µM*
O=C(NC(=S)Nc1cccc2ncccc12)c1cccs1	5.0%	-2.9%	8.91µM*	0.7%	44.7µM*	-18.4%
CCC(CC)C(=O)Nc1ccc2nc(SCC(=O)N3c4ccccc4CC3C)sc2c1 (centres undefined)	0.4%	-3.2%	·	1.6%	·	·
C=CCn1c(C)c(C(C)=O)c(N2CCCC2)nc1=S	-1.0%	-2.8%	-18.5%	1.2%	-16.7%	2.1%
CCOC(=O)C1=C(CN2CCN(c3cc(C)ccc3C)CC2)NC(=O)NC1c1ccccc1 (centres undefined)	2.8%	0.0%	·	-1.3%	·	·
CCOc1ccc(NC(=O)c2oc3ccccc3c2NC(=O)c2c(F)cccc2F)cc1	6.7%	-3.1%	·	-5.8%	·	·
COc1ccc(C(=O)N2CCC3(CC2)c2ccccc2[C@@H](NC(=O)c2ccccn2)[C@@H]3OC)c(O)c1	-1.3%	·	·	·	·	·
Cc1cccc2c(=O)[nH]c3c(-c4nc(-c5ccc(Cl)cc5)cs4)c(O)cn3c12	6.7%	·	·	3.5%	·	·
COc1cc(Nc2ncc3c(n2)CCN(Cc2cccc(C)c2)C3)cc(OC)c1	0.8%	-4.1%	·	9.1%	·	·
Cc1cccc(Nc2nc(-c3c(C)nc4ccccn34)cs2)c1	·	-0.7%	12.6µM*	-10.9%	50.1µM*	?
O=C(NC(=S)Nc1cccc2ncccc12)c1ccccc1	0.7%	7.1%	7.94µM*	-1.6%	20µM*	?
COc1ccc(C(=O)Nc2cccc(-c3cn4ccsc4n3)c2)c(OC)c1	2.4%	2.2%	·	-17.4%	·	·
Cc1ccc(N/C=C/C(=O)C(C)(C)C)c(O)c1	4.3%[38.3 µM]	-1.5%	?	-6.3%	89.1µM*	?
Cc1ncc(CO)c(/C=N/Nc2ccc(C(F)(F)F)cn2)c1O	0.5%	·	?	·	6.2%	15.8µM*
O=C(COC(=O)[C@H](Cc1ccccc1)NC(=O)c1ccco1)Nc1ccccc1	0.4%	·	·	-2.1%	·	·
COc1ccc(S(=O)(=O)N2CCCCCC2)cc1C(=O)N1CCN(C(C)=O)CC1	0.7%	·	·	-2.1%	·	·
